D3 antag – antagonists of human D3 dopamine receptor. P35462. D3R cells, DiscoveRx beta-arrestin luminescence, antagonist mode; hits give low values. max response, negative = inhibition, %. hit rate 2.5% among 360,000; in the data active = max response below about -50%; inconclusive = no clear call, values can overlap the other calls
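Cells plated overnight at 1500 cells/well, then exposed to library compounds with dopamine controls for 90 minutes at 37 degrees C. DiscoveRx reagent added for 30–60 minutes at room temperature; luminescence read, quantitative HTS format.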
DRD3 agonist – activates the human D3 dopamine receptor; P35462; D3R DiscoveRx beta-arrestin cells, luminescence, 90 min; max activation, %; hit rate 0.58% among 410,000; in the data active = max activation above about 30%
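Agonist-mode cell screen: cells plated at 1500/well and incubated overnight at 37 °C, then exposed to library compounds for 90 min at 37 °C. Detection reagent was added for 30–60 min at room temperature, and luminescence was read.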
D1 antag – antagonists of human D1 dopamine receptor. activity change, negative = inhibition, % at 10 µM. HEK293 TREx D1 cells, calcium flux, dopamine EC80; hits give low values. P21728. hit rate 3.2% among 360,000; in the data active = activity change below about -30%
Target sequence (P21728 whole entry, looked up): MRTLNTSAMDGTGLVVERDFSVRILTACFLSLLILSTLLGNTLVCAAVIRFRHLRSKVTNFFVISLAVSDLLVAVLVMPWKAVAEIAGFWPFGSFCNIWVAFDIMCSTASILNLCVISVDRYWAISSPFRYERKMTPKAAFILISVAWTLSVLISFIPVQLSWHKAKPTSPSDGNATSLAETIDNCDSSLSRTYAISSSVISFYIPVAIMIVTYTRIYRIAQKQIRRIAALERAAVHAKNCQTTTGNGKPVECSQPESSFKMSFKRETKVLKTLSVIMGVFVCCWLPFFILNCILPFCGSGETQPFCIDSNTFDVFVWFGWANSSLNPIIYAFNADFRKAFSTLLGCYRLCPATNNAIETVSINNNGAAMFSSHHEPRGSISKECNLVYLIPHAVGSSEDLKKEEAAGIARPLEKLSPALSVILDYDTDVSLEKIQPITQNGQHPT
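Cells carrying a force-coupled, tetracycline-inducible human D1 receptor report calcium flux. Each well gets a 10 s baseline, compound with 180 s monitoring, then an EC80 dopamine stimulus with a second 180 s kinetic read.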
D1 potentiator – potentiators of human D1 dopamine receptor; P21728; HEK293 TREx D1 cells, calcium flux, dopamine EC20 potentiation; hit rate 0.036% among 360,000; potentiation, % at 10 µM; in the data active = potentiation above about 30%
D1 agonist – activates the human D1 dopamine receptor. P21728. activation, % at 2 µM. HEK293 T-REx D1 cells, calcium flux, agonist mode. hit rate 1% among 360,000; in the data active = activation above about 30%
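Tetracycline-induced HEK293 TREx D1 cells, force-coupled to calcium signalling, were dye-loaded with a no-wash calcium kit. Compound was pin-added after a 10 s baseline. Fluorescence was read kinetically at 1 cycle/s for 180 s, with calcium rises flagged as agonism.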
Each line names hits and unclear results; the compound was inactive in the other large screens; ! = not confirmed by another sample. Most compounds without a hit are left out; they make up all but 6.1% or so of the library.

Cn1cnc([N+](=O)[O-])c1Sc1nc2ccccc2[nH]1	D3 antag -54
O=C1OC(c2ccccc2)=NC12CC2c1ccc(Cl)cc1 (stereo unspecified)	D3 antag -73
CC1Cc2cc(S(=O)(=O)NCc3ccccc3Cl)ccc2N1C(=O)C1CCC1 (stereo unspecified)	D1 antag -80 (no result: D3 antag)
COc1cccc(CNC(=O)Cc2csc3ccccc23)c1OC	none (no result: D3 antag)
COc1ccc(-c2cn3nc(SCC(=O)Nc4cc(C)cc(C)c4)ccc3n2)cc1	none (no result: D3 antag)
CCc1ccc2ncc(S(=O)(=O)c3ccc(C)c(C)c3)c(N3CCCC3)c2c1	D3 antag -56
COc1ccc2cc3cc(C(=O)NCc4ccco4)oc3nc2c1	none
CCN(CC)CCSC(=O)C(c1ccccc1)c1ccccc1	none (no result: D3 antag, D1 antag, D1 potentiator, D1 agonist)
O=C(COCc1cc(-c2cccs2)on1)NCc1cccc(Cl)c1	none (no result: D3 antag)
COc1ccc([N+](=O)[O-])cc1NC(=O)C(C)N1CCCC1 (stereo unspecified)	D3 antag -62.3
COc1ccc(-n2c(-c3ccc(F)cc3)cn3c4c(=O)n(C)c(=O)n(C)c4nc23)cc1	none (no result: D3 antag)
CSc1ccc(Cn2nnc(C(=O)NCc3ccccc3)c2N)cc1	D1 agonist 49.1
CCOC(=O)[C@@H]1[C@H]2COc3cc(OC)ccc3[C@@H]2N2C(=O)N(c3ccc(Cl)cc3)C(=O)[C@]12C	DRD3 agonist 34.4 (no result: D1 antag, D1 potentiator, D1 agonist)
Fc1ccc(CN2CCCCCCC2)c(F)c1	D3 antag -52.9
O=C(O)CCc1ccc(-c2cccs2)n1CC1CCCO1 (stereo unspecified)	none
CN(c1ccccc1)S(=O)(=O)c1cccc(C(=O)NNC(=O)c2ccccc2)c1	none
Cc1ccc(OCCN2CCN(C(=O)CCC(=O)Nc3nnc(CC(C)C)s3)CC2)cc1	DRD3 agonist 72
CC1=CC2=C(OC1N(C)C)c1cccc3cccc(c13)C2=O (stereo unspecified)	D3 antag -52
O=C(c1ccccc1)c1ccc(OCC(O)CN2CCCCC2)cc1 (stereo unspecified)	D3 antag -67
CCOc1ccc(-c2nn(CC(=O)NC3CCCCC3)c3c2cnc2ccc(C)cc23)cc1	none (no result: D3 antag)
COc1ccc(NC(=O)Cn2c(SCc3cccc(Cl)c3)nc3ccncc32)c(OC)c1OC	none (no result: D3 antag)
COc1ccc(CCn2c(=N)c(C(=O)NC3CCCC3)cc3c(=O)n4ccccc4nc32)cc1	D1 antag -32
O=C(NCCCn1ccnc1)c1cc(-c2ccc(Cl)cc2)nc2ccccc12	D1 antag -39
CCOC(=O)C1=C(CS(=O)(=O)c2c(C)cc(C)cc2C)NC(=O)NC1c1cccc(OC)c1 (stereo unspecified)	none (no result: D3 antag)
C/C(=N\OCc1nc2ccccc2c(=O)n1/N=C/c1cc([N+](=O)[O-])ccc1O)c1ccccc1	none
COc1ccc(C2(CNC(=O)C(=O)Nc3ccc(F)cc3)CCCC2)cc1OC	none (no result: D3 antag)
O=S(=O)(c1ccc(C(F)(F)F)cc1)N1CCN(CCOc2ccccc2)CC1	D1 antag -39
COc1ccc(C(CNC(=O)c2ccc(C)c(S(=O)(=O)N3CCCCC3)c2)N(C)C)cc1OC (stereo unspecified)	none
COc1ccc(/C=c2\s/c(=C/C(=O)c3ccc(C)cc3)[nH]c2=O)cc1OC	D1 agonist 64.3
COc1cc(/C=C/c2cc(OC(C)=O)c3ccccc3n2)c(OC(C)=O)c([N+](=O)[O-])c1	D3 antag -82
COc1ccc(Cl)c(NC(=O)NCCN2CCN(c3ccccc3)CC2)c1	D3 antag inconclusive, D1 antag -65
CC(C)(C)OC(=O)N1CCC(c2c(C(=O)NCc3ccc(F)cc3)cnn2-c2ccc(F)cc2)CC1	none (no result: D3 antag)
CN1N=C2c3ccccc3CCC2C1c1ccc(C(F)(F)F)cc1 (stereo unspecified)	D1 antag -82
O=C(CN1CCN(S(=O)(=O)c2ccccc2F)CC1)Nc1ccnn1C1CCCC1	D1 antag -40
O=C(OCCN1C(=O)c2cccc3c(N4CCOCC4)ccc(c23)C1=O)c1cccc(Cl)c1	D1 agonist 83
N#Cc1ccc(COC(=O)C2CCC(=O)N2)cc1 (stereo unspecified)	D3 antag -51.9
O=C(CN1CCC(C(O)(c2ccccc2)c2ccccc2)CC1)Nc1ccccc1	none
COc1cccc(C(=O)c2cn(CC(=O)NCc3ccccc3)c3nc(C)ccc3c2=O)c1	none (no result: D3 antag)
CN(C)CCCNS(=O)(=O)c1cc(Cl)ccc1Cl	none
O=C1C2Sc3[nH]c(=O)sc3C(c3ccccc3)C2C(=O)N1c1ccccc1 (stereo unspecified)	D3 antag -66
CC(=O)c1ccc(NS(=O)(=O)c2ccc(C)cc2)cc1	none
CCCN(CCC)CCNC(=O)Cn1ncc2c([nH]c3ccc(C)cc32)c1=O	none (no result: D3 antag)
COc1ccc(C(CNC(=O)c2cccc(S(=O)(=O)N3CCCCC3)c2)N2CCCC2)cc1 (stereo unspecified)	D3 antag -51
C[C@H](CO)N1C[C@H](C)[C@@H](CN(C)CC2CC2)Oc2c(NC(=O)C3CC3)cccc2C1=O	DRD3 agonist 33.2 (no result: D1 antag, D1 potentiator, D1 agonist)
NC1=NC(=O)CC(C(=O)NCc2ccccc2)S1 (stereo unspecified)	none
Cc1c(Cl)ccc2sc(N3CCN(C(=O)CS(=O)(=O)c4ccccc4)CC3)nc12	D1 agonist 49 (no result: D3 antag, D1 antag)
CCOCCCNC(=O)c1ccc(CN2CCc3ccccc3C2)cc1	D3 antag -92.3 (no result: D1 antag, D1 potentiator, D1 agonist)
O=S(=O)(c1ccc(F)cc1)N1CCN(CCOc2ccccc2)CC1	D3 antag inconclusive (no result: D1 antag, D1 potentiator, D1 agonist)
OCCC1CN(Cc2ccc3nonc3c2)CCN1Cc1ccsc1 (stereo unspecified)	D3 antag -52
C(=C\c1ccccc1)/CN1CCN(C(c2nnnn2Cc2ccccc2)C2CC2)CC1 (stereo unspecified)	D3 antag -62 (no result: D1 antag, D1 potentiator, D1 agonist)
Nc1cccc(/C=C/c2ccncc2)c1	D1 antag -41
COc1ccc(N2CCN(C(=O)CCc3c(C)nc4cc(-c5ccc(Cl)cc5)nn4c3C)CC2)cc1	D1 antag -39.1 (no result: D3 antag)
CCOc1ccc2ccccc2c1C(=O)N[C@@H]1C(=O)N2[C@@H]1SC(C)(C)[C@@H]2C(=O)O	DRD3 agonist 49!
COc1ccccc1CNC(=O)C(=O)NCC(c1cccnc1)N1CCN(c2ccccc2)CC1 (stereo unspecified)	none (no result: D3 antag)
COc1ccc(CCNC(=O)c2cc(-c3ccco3)on2)cc1OC	none
CCN(CC)S(=O)(=O)c1ccc(NC(=O)Nc2cccc(C(F)(F)F)c2)cc1	D3 antag inconclusive, D1 antag -31.9
O=C(Nc1ccc(F)cc1F)c1ccc(-n2cnc3cccnc32)cc1	none (no result: D3 antag)
CCN(CC)CCCNc1oc(-c2ccccc2[N+](=O)[O-])nc1C#N	D3 antag -56
CCN(CC)C(=O)Cn1cc(S(=O)(=O)CC(=O)Nc2ccc(F)cc2)c2ccccc21	none (no result: D1 antag, D1 potentiator, D1 agonist)
CCOc1ccccc1NC(=O)COC(=O)CN(C)S(=O)(=O)c1ccc(C)cc1	D1 antag -45

Source: PubChem (National Center for Advancing Translational Sciences (NCATS))
